Data: PubChem BioAssay AID493168 (National Center for Advancing Translational Sciences (NCATS), 2011)
Records with an inconclusive call do not appear. Active and inactive are the calls of the source. Calls follow the shape of the dose curve; as a rule, active = well fitted inhibition curve with a large enough effect; inconclusive = small, poorly fitted or top-dose-only effect, or effect the other way; inactive = flat fitted curve, though single readings scatter.

The compounds below were run against Ubiquitin carboxyl-terminal hydrolase 2 (Homo sapiens) (UniProt O75604) (assay: Confirmation Assay for Inhibitors of Ubiquitin-specific Protease USP2a Using CHOP2 as the Reporter). Details: USP2 core, Ub-CHOP2 coupled reporter fluorescence; series mostly up to 38.3 µM; activity change, negative = inhibition: at the top concentration.
Sequence of Ubiquitin carboxyl-terminal hydrolase 2 (Homo sapiens) (O75604 whole entry, looked up): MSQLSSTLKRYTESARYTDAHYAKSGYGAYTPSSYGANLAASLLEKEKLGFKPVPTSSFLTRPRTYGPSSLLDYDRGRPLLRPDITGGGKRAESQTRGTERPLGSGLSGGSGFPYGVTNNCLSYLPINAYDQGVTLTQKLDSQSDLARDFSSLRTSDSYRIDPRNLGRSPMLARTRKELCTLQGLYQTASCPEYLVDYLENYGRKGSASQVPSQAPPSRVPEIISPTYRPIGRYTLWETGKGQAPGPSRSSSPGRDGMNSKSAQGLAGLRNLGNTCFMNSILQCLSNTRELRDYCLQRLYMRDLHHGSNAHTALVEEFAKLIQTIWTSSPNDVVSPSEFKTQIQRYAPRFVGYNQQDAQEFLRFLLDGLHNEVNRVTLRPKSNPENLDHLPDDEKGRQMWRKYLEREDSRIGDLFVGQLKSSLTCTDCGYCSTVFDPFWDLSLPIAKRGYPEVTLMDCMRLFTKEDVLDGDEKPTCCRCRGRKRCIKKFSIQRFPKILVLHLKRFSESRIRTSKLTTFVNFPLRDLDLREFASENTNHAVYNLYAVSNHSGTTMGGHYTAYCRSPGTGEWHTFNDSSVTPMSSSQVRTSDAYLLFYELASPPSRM
How it was run: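 Ub-CHOP2 cleavage coupled to reporter activation was read by fluorescence after 60 min at RT, with 25 nM final Ub-CHOP2 and substrate. Enzyme (10 nM final USP2 core) first sat 30 min with compound; data were normalized to NEM and fitted to concentration-response curves.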
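Also: plate controls were DMSO wells for no effect and full inhibition by NEM control for full effect; nearly all actives have a fitted effect of over 55% in size.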

Compound | activity change, negative = inhibition
O=C(Nc1cccc(S(=O)(=O)N2CCCC2)c1)c1cncc(Br)c1 | -0.951% (inactive)
O=C(c1ccccc1)c1ccc2nc(-c3ccco3)c(-c3ccco3)nc2c1 | -1.57% (inactive)
C=CCNCCOCCOc1ccccc1-c1ccccc1 | -4.65% (inactive)
CCN(CC(=O)Nc1ccc(NC(C)=O)cc1)C(=O)c1ccc(N2CCC(C)CC2)c([N+](=O)[O-])c1 | -5.18% (inactive)
CC1CCc2c(sc3nc(CN4CCOCC4)nc(NS(=O)(=O)c4cccc([N+](=O)[O-])c4)c23)C1 (configuration not stated) | -11.3% (inactive)
NC1=NC2(CCC(c3ccccc3)CC2)n2c(nc3ccccc32)N1 (configuration not stated) | 1.88% (inactive)
Cc1ccc(CN2C(=O)N/C(=C\c3cccn3-c3cccc(C(=O)O)c3)C2=O)cc1 | 1.47% (inactive)
COc1ccc(NC(=O)CSc2nc3sc(C)cc3c(=O)n2C)c(OC)c1 | -4.17% (inactive)
C=CC[C@H](CC(=O)N[C@H](CO)Cc1ccccc1)C(=O)N[C@H](COC(=O)[C@@H](CC=C)CC(=O)OC(C)(C)C)Cc1c[nH]c2ccccc12 | -0.7% (inactive)
CCOc1ccc(S(=O)(=O)N(CC(=O)O)c2ccccc2)cc1 | 3.64% (inactive)
CC(C)n1nc(C(=O)Nc2ccccc2N2CCOCC2)c2ccccc2c1=O | 0.877% (inactive)
CCCc1nc(SCC(N)=O)[nH]c(=O)c1CC | 5.12% (inactive)
COc1ccccc1NC(=O)N1CCN(c2ccccn2)CC1 | -0.22% (inactive)
N=C1C(c2nc3ccccc3c(=O)[nH]2)=C(O)CN1CCc1ccccc1 | 0.0409% (inactive)
CCN(Cc1ccncc1)C(=O)c1cccs1 | -0.752% (inactive)
CC(=O)Nc1ccc(NC(=O)[C@@H](NC(=O)c2cccc(C)c2)C(C)C)cc1 | -0.179% (inactive)
CCOC(=O)N1CCN(C(=O)CN(c2ccc(C)c(C)c2)S(=O)(=O)c2ccccc2)CC1 | -1.56% (inactive)
